Test results: PubChem BioAssay AID624417 (National Center for Advancing Translational Sciences (NCATS), 2012)
Hit rate of the full screen: of about 410,000 compounds, about 6,400 (1.6%) were called active. Another 20% or so got no clear call; they are omitted. For the sample, actives were picked, then their nearest neighbours and some compounds at random. Unmarked numbers belong to inactive results. Calls follow the shape of the dose curve; as a rule, active = well fitted inhibition curve with a large enough effect; inconclusive = small, poorly fitted or top-dose-only effect; inactive = no such curve, though single readings can be large or run the other way.

Target: Glucagon-like peptide 1 receptor (Homo sapiens) (UniProt P43220)
Test: qHTS of GLP-1 Receptor Inverse Agonists (Inhibition Mode); also: nearly all actives have a fitted effect of over 55% in size
Settings: HEK293 GLP-1R CRE-luciferase, luminescence, 24 h; series mostly up to 38.3 µM; activity change, negative = inhibition: at the top concentration
From the text: The overall goal of this project was to develop a novel assay for discovering small molecule ligands for class B1 G protein-coupled receptors (GPCRs). Very few agonists (or inverse agonists in inhibition mode) with generally weak activity for this entire group of physiologically important receptors are known to date. To establish proof-of-principle that this critical bottleneck can be overcome with a suitable screening approach, our studies focused on the class B1 receptor for glucagon-like peptide-1 (GLP-1R), a potential therapeutic target for diabetes and neurodegenerative disease. The assay was developed using a cell-based functional readout. Toward this goal, stably transfected HEK293 cell clones were established that co-express (i) a cAMP-responsive luciferase reporter gene, and (ii) constitutively active GLP-1R that upon ligand interaction inhibit (inverse agonists) the luciferase activity. In addition, two control cell lines were developed: (i) one that express only the cAMP-responsive reporter gene to enable initial exclusion of GLP-1R independent effects of candidate probes; and (ii) one with the reported gene cloned with another constitutively active orphan receptor GPR119 to enable exclusion of GLP-1R independent inhibitor effects of candidate inverse agonists. To that end, this assay was optimized for 1536-well format and screened against the MLSMR. […] NIH Molecular Libraries Probe Production Network [MLPCN] NIH Chemical Genomics Center [NCGC] Grant: NS064851 PI Name: Martin Beinborn, Tufts Medical Center
Six ul of cell suspension (200 cells/uL in DMEM + 10% Nu serum + 1% pen-strep) is dispensed in a white solid 1536-well plate. The plates are incubated for 12 hours at 37 deg C at 5% CO2 followed by addition of 23 nL compounds. After 24 hr incubation at 37 deg C and 5% CO2, 3 uL of luciferase assay detection reagent is added. A luminescence read is obtained on the PerkinElmer Viewlux after 12 min incubation at room temperature.
% is scaled to controls: 0 for no effect and ±100 for the full control effect; potency is read from the fitted curve at half-maximal effect.

Glucagon-like peptide 1 receptor (Homo sapiens), sequence (P43220 whole entry, looked up): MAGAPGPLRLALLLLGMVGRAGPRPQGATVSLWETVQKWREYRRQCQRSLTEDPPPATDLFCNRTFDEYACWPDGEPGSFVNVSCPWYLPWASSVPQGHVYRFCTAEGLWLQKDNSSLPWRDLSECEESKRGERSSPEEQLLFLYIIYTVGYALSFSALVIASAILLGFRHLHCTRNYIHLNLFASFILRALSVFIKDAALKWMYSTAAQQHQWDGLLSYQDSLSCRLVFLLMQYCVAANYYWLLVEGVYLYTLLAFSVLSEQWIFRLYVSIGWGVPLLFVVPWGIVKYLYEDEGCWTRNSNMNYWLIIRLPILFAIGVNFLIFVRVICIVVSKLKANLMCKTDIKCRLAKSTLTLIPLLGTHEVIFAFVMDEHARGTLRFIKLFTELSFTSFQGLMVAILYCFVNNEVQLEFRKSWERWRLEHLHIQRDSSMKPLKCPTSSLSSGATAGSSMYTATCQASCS

SMILES | activity change, negative = inhibition | Potency
COc1ccc(NC(=O)N2Cc3ccccc3-n3nncc3C2)cc1 | 17.6% | –
CCN1C(=O)NC(=O)C2(CCCC2)C1=O | 18.7% | –
O=c1c2ccccc2nc(/C=C/c2ccc(F)cc2)n1-c1ccccc1O | -19.7% | –
CCn1cc(CN2CCCC(C(=O)c3cccc(C(F)(F)F)c3)C2)cn1 (stereo not given) | -9.71% | –
COC(=O)CN(CCCl)P1(=O)OCCCN1CCCl (stereo not given) | 13.7% | –
CC(=O)NCC1=C(c2ccc3ccccc3c2)C[C@@H]2CC[C@H]1N2Cc1ccco1 | -25.4% | –
C[C@H]1CN([C@@H](C)CO)C(=O)CCCn2nncc2CO[C@H]1CN(C)C(=O)Oc1cccc2ccccc12 | 12.5% | –
O=C1C2CCN(CC2)C1(CO)CO | 10.6% | –
CC1CCCN1CCC(C(N)=O)(c1ccccc1)c1ccccc1 (stereo not given) | 1.28% | –
O=C1C2(Cl)C3(Cl)C4(Cl)C(Cl)(Cl)C5(Cl)C3(Cl)C1(Cl)C5(Cl)C24Cl (stereo not given) | – | 4.47 µM (active)
O=C(CCN1CCCCC1)NCC(=O)Nc1ccc(Br)cc1C(=O)c1ccccc1 | 0% | –
O=C1NCN(c2ccccc2)C12CCN(C(c1cccs1)c1nnnn1C1CCCCC1)CC2 (stereo not given) | -19.9% | –
O=c1c2ccccc2nc(CBr)n1-c1ccc(Cl)cc1 | 9.46% | –
Cn1cc(/C=C/c2nc3ccccc3c(=O)n2-c2ccccc2)c2ccccc21 | -25.5% | –
S=C(NCCc1ccccc1)N1Cc2cc(N3CCOCC3)ccc2-n2nncc2C1 | 19.2% | –
CCC(C)(O)C(=O)OC1C(=O)OC2CC3C(C)=CC(=O)C(O)C3(C)C3C4(O)OCC23C1C(C)C4O (stereo not given) | -71.9% | –
CC12CCC3C(CCC4CC(=O)CCC43C)C1CC(=NO)C2=O (stereo not given) | 6.88% | –
O=Cc1cn(Cc2ccc(F)cc2Cl)c2ccccc12 | – | 10 µM (active)
CC=C(C)C(=O)OC1CCN2CC=C(COC(=O)C(O)(C(C)OC)C(C)(C)O)C12 (stereo not given) | 1.04% | –
CCC1(CC(C)c2ccccc2)C(=O)NC(=O)NC1=O (stereo not given) | 12.3% | –
COC(=O)C1=C(c2ccc(OCc3ccccc3)cc2)C[C@@H]2CC[C@H]1N2C(=O)NCc1cccc(F)c1 | – | 4.47 µM (active)
CCCCOc1ccc(C(=O)N2CC(=O)Nc3ccc(Br)cc3C2c2ccc(F)cc2)cc1 (stereo not given) | – | 10 µM [GLP-1R form is constitutively active] (active)
CC(=O)c1ccc(-c2ccc(Cn3c(C)nc4cc(N)c(C)nc43)cc2)cc1 | 52.8% [at 38.3 µM, GLP-1R form is constitutively active] | –
Cc1ccc(CN2CCCC(C(=O)c3ccc4c(c3)OCO4)C2)cc1C (stereo not given) | – | 11.2 µM (active)
c1ccc(N2Cc3ccccc3-n3nncc3C2)nc1 | 12.7% | –
